Results published in PubChem BioAssay AID927 (National Center for Advancing Translational Sciences (NCATS), 2007).
Screen size: about 60,000 compounds; about 65 (0.1%) were called active. Calls follow the shape of the dose curve; as a rule, active = well fitted inhibition curve with a large enough effect; inconclusive = small, poorly fitted or top-dose-only effect; inactive = no such curve, though single readings can be large or run the other way. This excerpt belongs to a sample that is enriched for actives. Non-standard residues stand in square brackets, D forms with d. Residues, ends and D or L forms follow the SMILES beside them. ξ: configuration not given here. ξV = CC(C)C(N)C(=O)O

target: Ubiquitin carboxyl-terminal hydrolase 2 (Homo sapiens) (UniProt O75604); test: qHTS Assay for Inhibitors of Ubiquitin-specific Protease USP2a; conditions: USP2a enzymatic assay; Potency: qHTS inhibition; series mostly up to 38.3 µM; activity change, negative = inhibition: at the top concentration;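 also: plate controls were DMSO for no effect and NEM full inhibition control for full effect; nearly all actives have a fitted effect of over 60% in size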
Sequence (O75604 whole entry, looked up): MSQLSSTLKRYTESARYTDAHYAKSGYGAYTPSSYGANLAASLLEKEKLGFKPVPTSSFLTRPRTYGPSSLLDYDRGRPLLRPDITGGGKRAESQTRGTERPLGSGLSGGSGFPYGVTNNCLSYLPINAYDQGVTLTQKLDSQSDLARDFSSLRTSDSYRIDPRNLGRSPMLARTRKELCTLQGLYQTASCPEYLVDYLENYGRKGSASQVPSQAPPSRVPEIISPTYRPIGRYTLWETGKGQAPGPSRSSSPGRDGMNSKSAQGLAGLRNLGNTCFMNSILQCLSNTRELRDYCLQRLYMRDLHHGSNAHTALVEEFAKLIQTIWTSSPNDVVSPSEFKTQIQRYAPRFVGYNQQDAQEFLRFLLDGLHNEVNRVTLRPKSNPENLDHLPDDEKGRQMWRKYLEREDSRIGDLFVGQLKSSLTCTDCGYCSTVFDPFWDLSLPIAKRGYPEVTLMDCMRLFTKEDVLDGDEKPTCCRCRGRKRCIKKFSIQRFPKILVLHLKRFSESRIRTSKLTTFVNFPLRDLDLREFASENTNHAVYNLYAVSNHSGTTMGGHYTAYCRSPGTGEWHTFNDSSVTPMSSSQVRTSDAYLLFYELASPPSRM
Procedure, shortened: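 USP2 core (20 nM final) was preincubated with compound for 30 min at RT in 20 mM Tris-HCl pH 8.0, 2 mM CaCl2, 2 mM beta-mercaptoethanol; Ub-PLA2 (20 nM) plus NBD C6-HPC (20 uM) then added, fluorescence read after 2.5 h.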

Activity change, negative = inhibition, inactive:
O=C(O)C(O)[C@@](O)(Cc1ccc(O)cc1)C(=O)O (stereo partly drawn) -9.13%, O=C(CSc1nnc(-c2cccs2)n1-c1ccccc1)N1CCN(C(=O)c2ccco2)CC1 -9.08%, Cc1nonc1NC(=O)c1ccccc1Br 4.87%, C/C(=C\C(=O)c1ccc(Br)cc1)N1CCCCC1 41.4%, Cc1nnc(SCC(=O)NCCOc2ccc(Cl)cc2)n1-c1ccccc1 7.14%, S=C1SCN(CCN2CCOCC2)CN1Cc1ccccc1 -1.7%, CC(=O)C1C(c2cccc(Oc3ccccc3)c2)NC(=O)NC1(O)C(F)(F)F (stereo not drawn) 9.93%, Cn1c(=O)c2cn(-c3cccc4ccccc34)cc2n(C)c1=O 25.7%, Cc1ccc2nc(-c3ccc(SCC(=O)Nc4cc(C)on4)nc3)[nH]c2c1 33.2%, Oc1cc(O)c2c(c1)OC(c1ccc(O)c(O)c1)C(O)C2 (stereo not drawn) 12.9%, COc1c2c(cc3occ(-c4ccc5c(c4)OCO5)c(=O)c13)OC(C)(C)C=C2 -26.3%, CC(=O)NC(C(=O)NCC(N)=O)C(C)C (stereo not drawn) (Ac-[ξV]-Gly-NH2) -3.58%, c1csc(-c2cn3c(n2)SCC3)c1 15.3%, CC(=O)NC1CC2CCCC(C1)N2CC(=O)Nc1ccccc1 (stereo not drawn) 6.5%, O=c1c2ccccc2oc2nc(C3CCCCC3)n(Cc3ccco3)c(=O)c12 0.85%, CN1C(=O)C[C@H](c2ccccc2)C1=O -7.44% [at 17.1 µM], CCC1CCCCN1C(=O)Nc1cccc(NC(=O)N2CCCCC2CC)c1 (stereo not drawn) 20.3%, CC(C)(C)c1ccc(C(=O)CSc2ncn[nH]2)cc1 -4.94%, Cc1c(S(=O)(=O)O)oc2c1C(=O)C(=O)c1c-2ccc2c1CCCC2(C)C 28.5%, CSc1ccc(S(=O)(=O)Nc2cccc(F)c2)cc1 4.55%, O=C(c1cc(C(F)(F)F)cc(C(F)(F)F)c1)N1CCC2(CCCN(Cc3ccncc3)C2)CC1 53.1%, CC1O[C@@H](Oc2c(-c3ccc(O)c(O)c3)oc3cc(O)cc(O)c3c2=O)C(O)C(O)C1O (stereo partly drawn) -9.94%, N#CC1=C(N)Oc2cc(O)ccc2C1C1CCCCC1 (stereo not drawn) -16.2%, CC(=O)N1CCN(CCN=CC2=C(O)CC(C)(C)CC2=O)CC1 0.95%, O/N=C1\CC2(Cc3nonc31)OCCO2 -8.23%, CCOC(=O)C(CCOc1cccc(CC)c1)C(=O)OCC -5.22%, CC(=O)N1CCC2(CCCN(Cc3ccc(C#N)cc3)C2)CC1 15.6%, C=C[C@](C)(O)CCC1C(=C)CCC2[C@@](C)(CO)CCC[C@@]12C (stereo partly drawn) 1.55%, CCCNc1ncnc2sc(C)c(C)c12 -3.55%, Nc1ncnc2c1ncn2C1CC(O)C(CO)O1 (stereo not drawn) -5.52%, CC(=O)Nc1ccc(S(=O)(=O)N2CCC(N(C)CCC(C)C)CC2)cc1 4%, CS(=O)(=O)N1CCC2(CCN(c3ccncc3)CC2)CC1 -3.96%, Cc1ccc(N(C(=O)CC2NC(=O)NC2=O)C2(C(=O)NC3CCCC3)CCCCC2)cc1 (stereo not drawn) 14%, Cc1nnc(SCCCn2c(N3CCCCC3)nc3c2c(=O)[nH]c(=O)n3C)s1 1.5%, COc1ccc(C2CC(=O)C=C(NCC3CCCO3)C2)cc1 (stereo not drawn) 2.62%, CCOC(=O)[C@H]1CCC[C@@H](NS(=O)(=O)c2ccc(NC(C)=O)cc2)C1 5.45%, Cc1nnc(SCc2cc(=O)[nH]c(N3CCN(Cc4ccccc4)CC3)n2)s1 18.7%, O=C1NS(=O)(=O)c2ccccc21 36%, C=C1C(=O)C23C(O)C1CCC2[C@]12COC3(O)C(O)C1C(C)(C)CC[C@H]2O (stereo partly drawn) 37.5%, CC(=O)OCC(=O)[C@@]1(O)CCC2C3CCC4=CC(=O)CC[C@@]4(C)[C@]3(F)C(O)C[C@]21C (stereo partly drawn) 8.49%, O=C(Nc1cccc(F)c1)N1CC2(CCN(C(=O)c3csnn3)CC2)C1 12.9%, CCCn1c(=O)c2ccccc2n2c(SCC(=O)/C(C#N)=C(\C)N)nnc12 5.46%, COc1ccc(N2CCN(CCNC(=O)c3nnc(Cc4c(F)cccc4Cl)o3)CC2)cc1 15.6%, O=C(CN1CCOCC1)Nc1c(-c2ccccc2)c2cc(Br)ccc2[nH]c1=O 21.4%, CC(C)C1=CC2=CC[C@@H]3[C@](C)(CO)CCC[C@]3(C)C2CC1 (stereo partly drawn) 4.02%, Cc1cc(=O)n2nc(N3CCCC(C(=O)N4CCN(C)CC4)C3)sc2n1 (stereo not drawn) -6.44%, CCc1ccc2oc(=O)cc(CN3CCCCC3C)c2c1 (stereo not drawn) -29%, CC(=O)OC1CCC2(O)CC1(C)CCC1C2CC1(C)C (stereo not drawn) 6.57%, O=C(NCc1ccc2c(c1)OCO2)c1cc2c(s1)CS(=O)(=O)C2 39.2%, CC1(C)C(=O)Nc2ccccc2N1C(=O)COC(=O)Cn1cnc2ccccc2c1=O 4.1%, COc1nc(Oc2ccc(=O)n(C)n2)nc(N(C)C)n1 0.801%, CC(C)(O)CCC(O)[C@@](C)(O)C1CC[C@]2(O)C3=CC(=O)C4CC(O)C(O)C[C@]4(C)C3CC[C@]12C (stereo partly drawn) -9.42%, CN(Cc1ccco1)c1ncncc1-c1ccoc1 -5.34%
